Measured values published in PubChem BioAssay AID1159580 (chemical genetic matrix, 2015).
Values joined by “and” are separate entries in the source; they are usually repeats but may differ in a detail not shown here. Equal values may be shown once. Hit rate of the full screen: of about 5,500 compounds, about 2,000 (36%) were called active. Another 18% or so got no clear call; they are omitted. Cut-off read from the data, not from the text of the source: active = normalized growth mostly below about 0.91 (no sharp cut-off); inconclusive = no clear call, values can overlap the other calls; inactive = mostly above about 0.92. The list shows a part of the results.

Assay: chemical genetic growth profiling, strain panel (AID 1159580);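 note: tested at 20 µM; growth read once vehicle control cultures reached saturation at 30 °C; 1 = growth at the plate median or of vehicle wells; lower values mean less growth of the strain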
Details: S. cerevisiae deletion strains, growth OD

Measured: normalized growth

COc1cccc(OC)c1C(=O)N[C@@H]1C(=O)N2[C@@H]1SC(C)(C)[C@@H]2C(=O)O
inactive: locus YAL013W, strain DEP1, active compounds read low 0.994 | locus YAL021C, strain ccr4, active compounds read low 1.01 | locus YAL026C, strain drs2, active compounds read low 1.01 | locus YAL030W, strain snc1, active compounds read low 0.997 | locus YBL061C, strain skt5, active compounds read low 0.998 | locus YBR009C, strain hhf1, active compounds read low 0.997 | locus YBR021W, strain FUR4, active compounds read low 1.01 | locus YBR023C, strain chs3, active compounds read low 0.988 | locus YBR171W, strain sec66, active compounds read low 0.987 | locus YBR229C, strain ROT2, active compounds read low 1.01 | locus YBR231C, strain swc5, active compounds read low 0.984 | locus YBR279W, strain paf1, active compounds read low 1 | locus YCL011C, strain gbp2, active compounds read low 1.01 | locus YCL016C, strain dcc1, active compounds read low 1 | locus YCL029C, strain bik1, active compounds read low 0.99 | locus YCL069W, strain vba3, active compounds read low 1 | locus YCR088W, strain abp1, active compounds read low 0.996 | locus YDL005C, strain med2, active compounds read low 0.991 | locus YDL035C, strain GPR1, active compounds read low 1 | locus YDL040C, strain nat1, active compounds read low 0.995 | locus YDL074C, strain BRE1, active compounds read low 1.03 | locus YDL101C, strain DUN1, active compounds read low 1 | locus YDL134C, strain PPH21, active compounds read low 1.01 | locus YDL185W, strain tfp1, active compounds read low 0.967 | locus YDL192W, strain arf1, active compounds read low 0.988 | locus YDR001C, strain nth1, active compounds read low 1 | locus YDR069C, strain doa4, active compounds read low 1.01 | locus YDR101C, strain arx1, active compounds read low 0.997 | locus YDR137W, strain rgp1, active compounds read low 1.03 | locus YDR150W, strain NUM1, active compounds read low 0.983 | locus YDR159W, strain sac3, active compounds read low 0.988 | locus YDR162C, strain NBP2, active compounds read low 0.979 | locus YDR195W, strain ref2 0.979 | locus YDR297W, strain sur2, active compounds read low 1 | locus YDR318W, strain mcm21, active compounds read low 0.987 | locus YDR334W, strain swr1, active compounds read low 0.995 | locus YDR335W, strain msn5, active compounds read low 0.998 | locus YDR388W, active compounds read low 1 | locus YDR392W, strain spt3, active compounds read low 0.998 | locus YDR502C, strain sam2, active compounds read low 0.995 | locus YEL003W, strain gim4, active compounds read low 1 | locus YEL037C, strain rad23, active compounds read low 0.997 | locus YEL061C, strain CIN8 (second series), active compounds read low 0.996 | locus YEL061C, strain CIN8, active compounds read low 0.986 | locus YER015W, strain faa2, active compounds read low 1 | locus YER016W, strain bim1, active compounds read low 0.997 | locus YER110C, active compounds read low 0.991 | locus YER111C, strain swi4, active compounds read low 0.995 | locus YER155C, strain BEM2 (second series), active compounds read low 0.966 | locus YER155C, strain BEM2, active compounds read low 1.01 | locus YER167W, strain BCK2, active compounds read low 0.999 | locus YFR010W, strain ubp6, active compounds read low 0.989 | locus YGL078C, strain dbp3, active compounds read low 0.991 | locus YGL086W, strain mad1, active compounds read low 0.994 | locus YGL167C, strain pmr1, active compounds read low 0.99 | locus YGL173C, strain kem1, active compounds read low 0.977 | locus YGL227W, strain vid30, active compounds read low 0.992 | locus YGL240W, strain doc1, active compounds read low 1 | locus YGL248W, strain PDE1, active compounds read low 1.01 | locus YGL253W, strain hxk2, active compounds read low 1.01 | locus YGR078C, strain PAC10, active compounds read low 1 | locus YGR135W, strain pre9, active compounds read low 1 | locus YGR229C, strain SMI1, active compounds read low 1.02 | locus YGR252W, strain gcn5, active compounds read low 1.05 | locus YHR013C, strain ard1, active compounds read low 1.01 | locus YHR027C, strain rpn1, active compounds read low 1 | locus YHR030C, strain SLT2, active compounds read low 0.993 and 1.03 | locus YHR079C, strain IRE1 (second series), active compounds read low 0.991 | locus YHR079C, strain IRE1, active compounds read low 1.01 | locus YHR094C, strain hxt1, active compounds read low 0.982 | locus YHR129C, strain ARP1, active compounds read low 1 | locus YHR142W, strain chs7, active compounds read low 0.98 | locus YHR200W, strain rpn10, active compounds read low 0.98 | locus YIL066C, strain RNR3, active compounds read low 1.01 | locus YIL073C, strain SPO22, active compounds read low 0.991 | locus YIL125W, strain kgd1, active compounds read low 0.988 | locus YIR030C, strain dcg1, active compounds read low 0.992 | locus YJL092W, strain hpr5, active compounds read low 0.987 | locus YJL095W, strain BCK1 (second series), active compounds read low 0.998 | locus YJL095W, strain BCK1, active compounds read low 1.01 and 1.02 | locus YJL115W, strain asf1, active compounds read low 0.999 | locus YJL129C, strain trk1, active compounds read low 0.98 | locus YJL134W, strain LCB3, active compounds read low 0.998 | locus YJL154C, strain vps35, active compounds read low 0.993 | locus YJL164C, strain tpk1, active compounds read low 0.994 | locus YJL166W, strain qcr8, active compounds read low 0.97 | locus YJL168C, strain set2, active compounds read low 0.988 | locus YJL187C, strain SWE1 (second series), active compounds read low 1.01 | locus YJR043C, strain POL32, active compounds read low 0.993
